One may read the AC50 as the midpoint of the concentration-response curve, whichever way the signal moves. One may read the IC50 as the concentration needed to halve the response being measured.

Experiment [1] is described as follows: growth inhibition of DIPG glioma cells, dose response, cell-based, SU-DIPG-XVII, MIPE5.0, CellTiter-Glo, qHTS (AID 1347060).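 For AC50: cells exposed to compound for 48 hours before viability readout.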 Conditions: SU-DIPG-XVII viability, CellTiter-Glo ATP luminescence. On the technique in general: ATP-based viability assays read luminescence as a measure of living cells.
Experiment [2] can be described thus: growth inhibition of DIPG glioma cells, dose response, cell-based, SU-DIPG-XIII, MIPE4.0, CellTiter-Glo, qHTS (AID 1347061; cut-off not given, nearly all actives have AC50 up to about 37 µM;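 note: cells exposed to compound for 48 hours before readout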). The following applies: SU-DIPG-XIII viability, CellTiter-Glo ATP luminescence.
Experiment [3] in a line: growth inhibition of DIPG glioma cells, dose response, cell-based, JHH-DIPG-1, MIPE4.0, CellTiter-Glo, qHTS (AID 1347062; cut-off not given, nearly all actives have AC50 up to about 27 µM;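 for AC50: cells exposed to compound for two days before readout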). Conditions: JHH-DIPG-1 viability, CellTiter-Glo ATP luminescence.
Experiment [4] is described as follows: growth inhibition of DIPG glioma cells, dose response, cell-based, SU-DIPG-IV, MIPE4.0, CellTiter-Glo, qHTS (AID 1347063; cut-off not given, nearly all actives have AC50 up to about 30 µM;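 note: compound exposure lasted 48 hours before the viability readout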). Conditions: SU-DIPG-IV viability, CellTiter-Glo ATP luminescence.
Experiment [5] can be described thus: growth inhibition of DIPG glioma cells, dose response, cell-based, SU-DIPG-XIII, MIPE5.0, CellTiter-Glo, qHTS (AID 1347064; cut-off not given, nearly all actives have AC50 up to about 23 µM;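 for AC50: cells exposed to compound for 48 hours before the viability read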). Conditions: SU-DIPG-XIII viability, CellTiter-Glo ATP luminescence.
A short description of experiment [6]: viability loss in pontine glioma line – cell-based, SU-DIPG-XXV, MIPE5.0, CellTiter-Glo, qHTS, dose response (AID 1347065).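 Note: cells exposed to compound for 48 hours before ATP readout.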 Conditions: CellTiter-Glo ATP luminescence.
Experiment [7] can be described thus: SU-DIPG-VI glioma cell viability, MIPE4.0 library, CellTiter-Glo luminescence, qHTS (AID 1347066; cut-off not given, nearly all actives have AC50 up to about 30 µM;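 note: cells exposed to compound for 48 hours before readout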). The following applies: CellTiter-Glo ATP luminescence.
Experiment [8] in a line: JHH-DIPG-1 glioma cell viability, MIPE5.0 library, CellTiter-Glo luminescence, qHTS (AID 1347067).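 Note: cells exposed to compound for 48 hours before readout.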 The following applies: JHH-DIPG-1 glioma viability, CellTiter-Glo ATP luminescence.
Experiment [9] is described as follows: SU-DIPG-XXV glioma cell viability, MIPE5.0 library, qHTS (AID 1347068; cut-off not given, nearly all actives have IC50 up to about 30 µM;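 for IC50: cells exposed to compound for 48 hours before viability readout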). For orientation: Quantitative high-throughput screening tests each substance at several concentrations.
A short description of experiment [10]: sensitizers of A549 cells to miR-34 induction, primary screen, imaging, A549 dox-inducible miR-34, nuclei and caspase counts (AID 1347080;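 active = compounds whose cell count with miR-34 switched on is under 0.7 times the count with it off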). The following applies: A549 miR-34 inducible, Hoechst nuclei count, 48 h.
Experiment [11] in a line: survival rescue of mitochondrial mutant cells in low glucose, primary screen, MELAS cybrids, Rieske KO mouse fibroblasts, CellTiter-Glo (AID 1508586;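 active = mean z-score across replicates of 1.96 or higher in either the MELAS or the Rieske mutant cell line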;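 note: z relative to plate mean and SD of compound and empty wells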).
The mark [12] stands for this setting: stronger effect = lower value, cell number ratio, induced over uninduced.
The mark [13] stands for this setting: measured here: relative caspase fold change +Dox/-Dox.
The mark [14] stands for this setting: measured here: total cells with miR-34 induction, stronger effect = lower value.
The mark [15] stands for this setting: measured here: total cells without miR-34 induction.
Where [16] appears, read: MELAS cybrid survival, CellTiter-Glo 48 h, stronger effect = higher value.
The mark [17] stands for this setting: Rieske KO mouse fibroblast survival, CellTiter-Glo 72 h.

Structures are written as SMILES. Records with an inconclusive call do not appear. The source made the active and inactive calls. Unless noted, no cut-off is given here; in the data, nearly all actives have AC50 up to about 26 µM.

Turning to `CC1(C)CC(=O)c2c(C(F)(F)F)nn(-c3ccc(C(N)=O)c(NC4CCC(O)CC4)c3)c2C1` (stereo not given), the half-maximal activity concentration (AC50) in experiment [1] was 118 nM (active); in experiment [2] it was 469 nM (active); in [3], 166 nM (active); in experiment [4], 132 nM (active); in experiment [5] it was 148 nM (active); in [6], 105 nM (active). Also, the values for the AC50 in experiment [7] and in experiment [8] were 148 nM (active) and 118 nM (active), respectively. Moreover, the IC50 in experiment [9] is 186 nM (active). Also, the values for the fold change in experiment [10] (setting [12]) and in experiment [10] (setting [13]) were 0.978 (inactive) and 0.783, respectively. Also, the cell count in experiment [10] (setting [14]) worked out at 3040; in experiment [10] (setting [15]), 3110. Moreover, the z-score in experiment [11] (setting [16]) is 2.87 (active); in experiment [11] (setting [17]), -1.99.

For `CC(C)(OCc1nn(Cc2ccccc2)c2ccccc12)C(=O)O`, the result in experiment [1], in experiment [2], in experiment [3], in experiment [4], in experiment [5] and in experiment [6] was inactive. For the same molecule, the molecule was called inactive in experiment [7], in [8] and in experiment [9]. The fold change in experiment [10] (setting [12]) was 0.935 (inactive); in experiment [10] (setting [13]), 0.724. For the same molecule, the figures for the cell count in experiment [10] (setting [14]) and in experiment [10] (setting [15]) were 9310 and 9960, respectively. Further, the z-score in experiment [11] (setting [16]) is -0.401 (inactive); in experiment [11] (setting [17]), -0.561.

The values are drawn from PubChem BioAssay.
